Paper PMC13494018
Unmarked numbers belong to inactive results. The rule behind the calls is not given here.

B1: design_596_3e5f537c-0703-45f0-993f-ff416531349a_2102_dldesign_0_cycle1_af2pred (protein)
chain: AEAVAEEMLARIEEARDALTAADPTLADIADSIADAAKERMRAAAAEGRAEEVAEVGERAVRTLEHLAKLAK
B2: design_596_3e5f537c-0703-45f0-993f-ff416531349a_2320_dldesign_0_cycle1_af2pred (protein)
chain: KKVEELKKKMLEELEKIIEIAKTLPPEEAERLITFAKAARERGEKKGVRGLAKAALNVAFEASKYEETKEAAEKLEELANEIIKLT
B3: design_597_f3dcd2b3-c7aa-4b15-88bc-bbb8d01a18cd_271_dldesign_0_cycle1_af2pred (protein)
chain: DEAKKKAAEELAEAYEYVAEALALGKKTNEEAKKLAKEAKEEFKKYRDKAKALYKAGNYEEAYKEAKKAYEESKKKLEEIKKIAE
B4: design_597_f3dcd2b3-c7aa-4b15-88bc-bbb8d01a18cd_63_dldesign_0_cycle1_af2pred (protein)
chain: GEAKAEELIKKAKEALREFAETGSLEALDKAEEYAEEISKFTPEVRAKAAEELEKVGEEGSPAARAVAKNLADYLK
B5: design_597_f3dcd2b3-c7aa-4b15-88bc-bbb8d01a18cd_323_dldesign_0_cycle1_af2pred (protein)
chain: EEVEKKLKELAEKVKKAKELAEKDPEKGIELAKEAIKEAQKLGKEADEETKKKLAEVAEEAVEVRFEALEKLVKS
B6: design_597_f3dcd2b3-c7aa-4b15-88bc-bbb8d01a18cd_135_dldesign_0_cycle1_af2pred (protein)
chain: MLTVMQAADIIIDKGAEEAKKAMVETALDVAKKYGIEAGRKAARTLSRIFKNAYGEEEGKEAEKEVLEALEKLEKE
B7: design_596_3e5f537c-0703-45f0-993f-ff416531349a_1970_dldesign_0_cycle1_af2pred (protein)
chain: DEEEKEKKLEEARKAKDEAEEALDKAMEKASPEEALELLEEYRKVSKEAQKLVKEEGVEGAAEAAKLLKEQKKYFEEKYKEL
B8: design_597_f3dcd2b3-c7aa-4b15-88bc-bbb8d01a18cd_362_dldesign_0_cycle1_af2pred (protein)
chain: AAEKAKKAADAFRAIAKAAKLALEDPEKGAAAIQAAVDAAKKESPEIAPYVAAVAEEKLAAVKAKLAAAAAA
B9: design_596_3e5f537c-0703-45f0-993f-ff416531349a_2087_dldesign_0_cycle1_af2pred (protein)
chain: MAEKLVEKAKAEMKKLVEEAKKGNPEEARKIRKEIIEKGKKALEEADTEEKKKAAEEIKKIAYKAVEEVLEAYGELLVK
B10: design_597_f3dcd2b3-c7aa-4b15-88bc-bbb8d01a18cd_98_dldesign_0_cycle1_af2pred (protein)
chain: AERVEAAGKIALARIDKAGKGTKEELAVASAQAMALVGVTAGASDEEIDAMVDKVEAAAKGANPVADAKKVLTAAIKELAAK
B11: design_596_3e5f537c-0703-45f0-993f-ff416531349a_2330_dldesign_0_cycle1_af2pred (protein)
chain: EEALKKAEERYEKYGKKALELAEKVGLKEEVEEGIKDPSKMPEVIKKLEELGEENPEVRKDAYLAASYLQRAQQAYETKKKIEAA
B12: design_597_f3dcd2b3-c7aa-4b15-88bc-bbb8d01a18cd_601_dldesign_0_cycle1_af2pred (protein)
chain: SKAEEKAKELEEKLKKAEELAKKDPKKGAKYAKEIAKEARKAGKETGETEKFAKIADKAYQIAAEAEFKAK
B13: design_596_3e5f537c-0703-45f0-993f-ff416531349a_2079_dldesign_0_cycle1_af2pred (protein)
chain: MEKEELQRRLKETAEKLAEKHPEAAPAARLVIRVGEKANAEEVRKLLELTEKALGENWKEYAAEATEYAVEIEADILVKELK
B14: design_596_3e5f537c-0703-45f0-993f-ff416531349a_2235_dldesign_0_cycle1_af2pred (protein)
chain: GLYEEAKKEAKEAFSYGIAYLSAVSAKDPSLAPEAEKELEEAFEKVEKALKDAKSGKNPEKALKEIKEIRDEWKEKLKEARA
B15: design_596_3e5f537c-0703-45f0-993f-ff416531349a_2108_dldesign_0_cycle1_af2pred (protein)
chain: DAVKKAAEEGKERVRRRAEREKKRVTPEARPEIEKAEEKGVKKVEEAAKGTVKEVANAAQEGITEVIEVGAENKIKA
B16: design_596_3e5f537c-0703-45f0-993f-ff416531349a_2018_dldesign_0_cycle1_af2pred (protein)
chain: AAEKKAKAEAKKIVEEAAKIAKEKGYDEGMKYAYKASKELAEKYGKEYGAKAFEEAVDAIGDELAKKVKE
B17: design_596_3e5f537c-0703-45f0-993f-ff416531349a_2173_dldesign_0_cycle1_af2pred (protein)
chain: SELKDLLSEAERARHKAEAIATRAKELAKYDPKEAKKIADEAKKVAEEAKKAAELAEKDPEKGKEAIKKVKEKVKKLEKKVKALEKKV
B18: design_597_f3dcd2b3-c7aa-4b15-88bc-bbb8d01a18cd_430_dldesign_0_cycle1_af2pred (protein)
chain: AVKEKLERAKKYAEETKKLAKELKKNPKFKKTAEEIEKEAEKVLEEAKKAAEKGDAEAVGEKATELRVLKTAAEQLLKAAK
B19: design_597_f3dcd2b3-c7aa-4b15-88bc-bbb8d01a18cd_570_dldesign_0_cycle1_af2pred (protein)
chain: NAIKKEVEEHLAKAEEYTAKAIETASDPEKFKEYFEKMREEFGKALKAAKADPELKKLAEDKLMEAQMKVTEAKGEAARKKNN

Biological target: VTCN1, Q7Z7D3
Sequence (Q7Z7D3 whole entry): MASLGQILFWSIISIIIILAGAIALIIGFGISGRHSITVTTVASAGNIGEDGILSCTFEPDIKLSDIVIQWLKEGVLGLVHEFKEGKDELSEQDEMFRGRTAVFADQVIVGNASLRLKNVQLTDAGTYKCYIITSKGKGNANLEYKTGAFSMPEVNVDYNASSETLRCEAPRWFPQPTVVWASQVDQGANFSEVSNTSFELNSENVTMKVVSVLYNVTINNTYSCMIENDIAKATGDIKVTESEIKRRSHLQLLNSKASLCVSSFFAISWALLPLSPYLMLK

Row | Binder | binding in a display sort
1 | B1 | not found
2 | B2 | not found
3 | B3 | not found
4 | B4 | binds (active)
5 | B5 | not found
6 | B6 | not found
7 | B7 | not found
8 | B8 | not found
9 | B9 | not found
10 | B10 | not found
11 | B11 | not found
12 | B12 | not found
13 | B13 | not found
14 | B14 | not found
15 | B15 | not found
16 | B16 | not found
17 | B17 | not found
18 | B18 | not found
19 | B19 | not found
